The campaign covered roughly 360,000 compounds. About 230 (0.064%) were called active. The sample as a whole holds a higher share of actives than the screen did. Values without a mark were called inactive. Rule as the data show it: active = activity above about 50% (passing the limit was not always enough); inconclusive = no clear call, values can overlap the other calls.
Each molecule was assayed on DNA topoisomerase I (Yersinia pestis CO92) (assay: Yersinia pestis topoisomerase I inhibitors, primary screen, biochemical, cleavage product accumulation, plate reader, single point (AID 504884)). Details: Y. pestis Topo-I cleavage product accumulation, at 10 µM, hits give high values.
With CCOC(=O)c1nn(-c2cccc(C)c2)cc1C(=O)c1ccccc1 the activity was 67.3% (active). In the case of C=CCN(C(=O)c1cc(C)cc(C)c1)C1(C(=O)Nc2ccccc2)CCN(C(C)C)CC1, the activity was -1.88%. For Cc1cc(C)c(C(N)=O)c(Cl)n1, the activity was 0.37%. Work on CC(C)(CNC(=O)CNC(=O)C1CCCCC1)N1CCOCC1 yielded an activity of -0.69%. In the case of COc1cc(OC)cc(-c2cc3nc(C4CCN(C(=O)OC(C)(C)C)CC4)cc(=O)n3[nH]2)c1, the activity was 2.04%. Molecule O=C(NC1CCC(O)CC1)c1ccccc1OCc1ccc(F)cc1 (stereo not given) has an activity of 1.15%. With CCC(CC)c1nnc(NS(=O)(=O)Cc2ccccc2)s1 the activity was -2.39%. In the case of COc1ccc(N(CC(=O)NC2CCCCC2)C(=O)CNC(=O)c2ccco2)c(OC)c1, the activity was 18.1%. COc1ccc(OC)c(CN2CCN(C(=O)CNC(=O)c3cc(C)cc(C)c3)CC2)c1 showed an activity of 9.4%. Molecule Fc1ccc2cnc(-c3ccccc3)cc2c1 has an activity of 5.85%. For Cc1cccc(OC(=O)c2sc3ncn(C)c(=O)c3c2C)c1, the activity was -1.35%. With Cc1ccc(S(=O)(=O)NCC(=O)N2CCOCCOCCOCCOCC2)cc1 the activity was 5.8%. CC1CN(/C=C/C(=O)C(F)(F)F)CC(C)O1 (stereo not given) showed an activity of 5.75%. CC(C)Oc1ccc(CN2CCC2(C)C(=O)NCc2ccc(C(F)(F)F)cc2)cc1 (stereo not given) was tested, and the activity was 15.8%. In the case of Cc1nn(C)c(C)c1S(=O)(=O)N1CCC(CO)(Cc2ccc(Cl)cc2)CC1, the activity was 4.97%. CC(C)C(NC(=O)OCc1ccccc1)C(=O)OCC(=O)N1C(C)CCCC1C (stereo not given) showed an activity of 15.6%. With CSc1cccc(NC(=S)N(Cc2ccccc2)Cc2ccccn2)c1 the activity was 9.55%. With Cc1cc(N2CCN(c3ccc(F)cc3)CC2)n2ncnc2n1 the activity was 1.33%. With COC(=O)[C@H](C)[C@H]1C[C@]1(C)[C@H](NC(=O)OCc1ccccc1)c1ccccc1 the activity was 16.4%. In the case of O=C(CN1CCC(NC(=O)C2CC2)CC1)Nc1ccccc1[N+](=O)[O-], the activity was 2.07%. CN(C)C(CNC(=O)c1ccc(S(=O)(=O)NCc2ccco2)cc1)c1ccccc1 (stereo not given) gave an activity of 2.31%. For COc1ccc(-n2nc(C(=O)NCC(=O)Nc3cccc(C)n3)c3ccccc3c2=O)cc1, the activity was 15.2%. With CCC1C=C(c2ccccc2)C=CN=C1N(CC)CC (stereo not given) the activity was 0.893%. Cc1cccc(OP(=O)(Oc2cccc(C)c2)OC(c2ccccc2)C(F)(F)F)c1 (stereo not given) was tested, and the activity was 60.4% (active). With O=S(=O)(c1cccc2nonc12)N1CCN(c2cccc(Cl)c2)CC1 the activity was 8.66%. CCOc1ccc(S(=O)(=O)N2CCC(c3ccccc3)CC2)cc1C(=O)O was tested, and the activity was -7.32%. In the case of Cc1cccc(N2CCN(C(=O)COCc3cc(-c4ccc5c(c4)OCO5)on3)CC2)c1C, the activity was 38.3%. With Cc1cc(C)nc(/N=C2\NC(=O)CC(C(=O)O)N2c2ccc(Cl)cc2Cl)n1 (stereo not given) the activity was -1.83%. O=C(Nc1ccc(S(=O)(=O)N2CCCCC2)cc1)C1CC(=O)N(c2ccc(F)cc2)C1 (stereo not given) showed an activity of 12.1%. In the case of ClC1(Cl)CC1CSc1ncn[nH]1 (stereo not given), the activity was 4.63%.

Reference: PubChem BioAssay AID504884 (Broad Institute, 2011)
